{"source": "PubChem BioAssay", "data": [{"test": "small molecules captured by biotinylated probe aFST – biochemical, small-molecule microarray, fluorescence 635/667, stem cell growth factor project, primary screen (AID 1086);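 note: score merges 667 nm fluorescence with signal-to-noise of each printed compound spot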", "conditions": "higher = more signal", "values": [{"smiles": "CC(C)=NO[C@H](C)c1cn([C@H](CO)Cc2ccccc2)nn1", "composite z-score": 0.0676}, {"smiles": "CCOC(=O)[C@H](CC(C)C)NC(=O)CCC1CC(OC(=O)NCc2cccc3ccccc23)CC2(CCCC(COC(=O)NCCOc3ccccc3)O2)O1", "note": "(stereo partly specified)", "composite z-score": 0.0697}, {"smiles": "O=C1C[C@@H](O)[C@@H](O)[C@@H]2[C@@H]3C(=O)N(C[C@@H]4CCCO4)C(=O)[C@@H]3CC[C@@H]12", "composite z-score": 0.817}, {"smiles": "CCOC(=O)[C@H](CC(C)C)NC(=O)CCC1CC(OC(=O)NCc2cccc3ccccc23)CC2(CCCC(COC(=O)NCCc3ccc(Cl)cc3)O2)O1", "note": "(stereo partly specified)", "composite z-score": -0.001}, {"smiles": "CO[C@H]1COC(=O)CC=C[C@@H](C)[C@H](NS(=O)(=O)c2ccc(C)cc2)COC(=O)CCC[C@@H]1C", "composite z-score": -0.225}, {"smiles": "CO[C@H]1COC(=O)[C@H](C)NC(=O)CC=C[C@@H](C)[C@H](OC)COC(=O)[C@@H](OCc2ccccc2)C=C[C@@H]1C", "composite z-score": 0.0521}, {"smiles": "CCCNC(=O)OC[C@H]1O[C@H](CCON=C(C)CCN2CCCc3nc(C)c(C)cc32)C=C[C@@H]1Oc1ccc(OC)cc1", "composite z-score": 0.504}, {"smiles": "C#CCCCON=C1C[C@@H](O)[C@@H](O)[C@@H]2[C@@H]3C(=O)N(CC)C(=O)[C@@H]3CC[C@@H]12", "composite z-score": 0.276}, {"smiles": "COC(=O)[C@H](C)NC(=O)CCC1CC(OC(=O)NCc2ccc3c(c2)OCO3)CC2(CCCC(COC(=O)NCC3CCCCC3)O2)O1", "note": "(stereo partly specified)", "composite z-score": 0.315}, {"smiles": "CO[C@H]1COC(=O)CC=C[C@@H](C)[C@H](OC)COC(=O)[C@@H]2CCCN2C(=O)CC=C[C@@H]1C", "composite z-score": 0.374}, {"smiles": "CON=C[C@@H](NS(=O)(=O)c1ccc(C)cc1)[C@H](C)C=CCC(=O)OC", "composite z-score": -0.371}, {"smiles": "COc1cccc([C@H]2Oc3ccc(OC)cc3C(=NO[C@H](C)c3cn([C@H](CO)Cc4ccccc4)nn3)[C@@H]2O)c1", "composite z-score": 0.107}, {"smiles": "COc1ccc(COC(=O)NN=C2C[C@@H](O)[C@@H](O)[C@@H]3[C@@H]4C(=O)N(c5cccc(Oc6ccccc6)c5)C(=O)[C@@H]4CC[C@@H]23)cc1", "composite z-score": 0.88}, {"smiles": "CO[C@@H]1COC(=O)CC=C[C@H](C)[C@H](OC)COC(=O)[C@H](C)NC(=O)CC=C[C@H]1C", "composite z-score": 0.0458}, {"smiles": "O=C1C[C@@H](O)[C@@H](O)[C@@H]2[C@@H]3C(=O)N(C[C@@H]4CCCO4)C(=O)[C@@H]3CC[C@H]12", "composite z-score": 0.158}, {"smiles": "COC(=O)[C@@H]1CC[C@@H](C)[C@H](c2ccc(Br)cc2)N1", "composite z-score": -0.199}, {"smiles": "COC(=O)[C@@H]1CC[C@H](C)[C@@H](c2ccc(C)cc2)N1C(=O)c1ccc(C=NO[C@H](C)c2cn([C@@H]3COC[C@H]3O)nn2)cc1", "composite z-score": 0.165}, {"smiles": "Cn1c(=O)n2n(c1=O)[C@H]1[C@H](O)[C@@H]3O[C@@H]3C(=NOCc3ccccc3)[C@H]1CC2", "composite z-score": -0.0977}, {"smiles": "CCOC(=O)NN=C1C[C@@H](O)[C@@H](O)[C@@H]2[C@@H]3C(=O)N(c4cccc(Oc5ccccc5)c4)C(=O)[C@@H]3CC[C@@H]12", "composite z-score": 0.0218}, {"smiles": "COC(=O)[C@H](C)NC(=O)CCC1CC(OC(=O)NCc2cccc3ccccc23)CC2(CCCC(COC(=O)NCC(c3ccccc3)c3ccccc3)O2)O1", "note": "(stereo partly specified)", "composite z-score": 0.157}, {"smiles": "Cc1ccc(S(=O)(=O)n2c3ccccc3c3nnc(C(=O)c4ccccc4)nc32)cc1", "composite z-score": 0.141}, {"smiles": "COC(=O)C=CCCc1coc(C=CCNC(=O)OC)n1", "composite z-score": 1.04}, {"smiles": "CON=C1[C@H]2CCn3c(=O)n(-c4ccccc4)c(=O)n3[C@H]2[C@H](O)[C@@H]2O[C@H]12", "composite z-score": 0.17}, {"smiles": "CC(C)=CCCC(C)=CCON=C1C[C@@H](O)[C@@H](O)[C@@H]2[C@@H]3C(=O)N(C4CCCCC4)C(=O)[C@@H]3CC[C@@H]12", "composite z-score": 0.0152}, {"smiles": "O=C1[C@H]2[C@H]3[C@H](O)[C@H](O)CC(=NOC[C@@H](O)COCc4ccco4)[C@H]3CC[C@H]2C(=O)N1C[C@@H]1CCCO1", "composite z-score": -0.181}, {"smiles": "O=C(NN=C1C[C@@H](O)[C@@H](O)[C@@H]2[C@@H]3C(=O)N(C[C@@H]4CCCO4)C(=O)[C@@H]3CC[C@@H]12)OCc1ccccc1", "composite z-score": -0.0104}, {"smiles": "COc1ccc(C#C[C@@H]2C=C[C@H](OC(C)=O)[C@@H](COC(C)=O)O2)cc1", "composite z-score": -0.0985}, {"smiles": "CC(C)CON=C1C[C@@H](O)[C@@H](O)[C@@H]2[C@@H]3C(=O)N(c4cccc(Oc5ccccc5)c4)C(=O)[C@@H]3CC[C@@H]12", "composite z-score": -0.129}, {"smiles": "CCOC(=O)[C@H](CC(C)C)NC(=O)CCC1CC(OC(=O)NCc2cccc3ccccc23)CC2(CCCC(COC(=O)NCc3cccc(C(F)(F)F)c3)O2)O1", "note": "(stereo partly specified)", "composite z-score": -0.262}, {"smiles": "C#CCCCON=C1C[C@@H](O)[C@@H](O)[C@@H]2[C@@H]3C(=O)N(Cc4ccccc4)C(=O)[C@@H]3CC[C@@H]12", "composite z-score": 0.53}, {"smiles": "COc1ccc(O[C@H]2C=C[C@@H](c3ccccc3)O[C@@H]2CON=CC[C@@H]2C=C[C@H](OC(C)=O)[C@@H](COC(C)=O)O2)cc1", "composite z-score": 0.388}, {"smiles": "CC(C)(C)N1C(=O)[C@H]2[C@H]3[C@H](O)[C@H](O)CC(=O)[C@H]3CC[C@H]2C1=O", "composite z-score": 0.115}, {"smiles": "Cc1cc2c(nc1C)CCCCN2CC(C)ON=C[C@@H](C)[C@H](OCc1ccccc1)C(C)C", "note": "(stereo partly specified)", "composite z-score": -0.514}, {"smiles": "C#CCCCON=C1C[C@@H](O)[C@@H](O)[C@@H]2[C@@H]3C(=O)N(CCC(=O)OCC)C(=O)[C@@H]3CC[C@H]12", "composite z-score": 0.593}, {"smiles": "CCOC(=O)[C@H](CC(C)C)NC(=O)CCC1CC(OC(=O)NCc2cccc3ccccc23)CC2(CCCC(COC(=O)NCCOC)O2)O1", "note": "(stereo partly specified)", "composite z-score": 0.754}, {"smiles": "COc1ccc(COC(=O)NN=C2C[C@@H](O)[C@@H](O)[C@@H]3[C@@H]4C(=O)N(c5ccc(F)cc5F)C(=O)[C@@H]4CC[C@H]23)cc1", "composite z-score": 1.28}]}]}
